# This is a sample that favours compounds with a hit; in the whole collection about 8% have one here.
# Lassa entry inh: inhibitors of Lassa virus binding or cell entry; Potency, µM (top dose mostly 37.9 µM), for inactives: at the highest dose activity change, negative = inhibition, hits mostly inhibitors; Lassa virus pseudotype entry inhibition, cell reporter; actives 1.2% (n = 300,000); AID 540256; calls by dose curve; tested in HEK293 cells; note: potency is the fitted concentration of half-maximal effect; % is set by controls: 0 for no effect and ±100 for the full control effect; nearly all actives have a fitted effect of over 50% in size
# FMDV inh: blocks foot and mouth disease virus; FMDV antiviral cell-based qHTS; Potency, µM (titrated, usually from 57.9 µM), inactives show top-dose activity change, negative = inhibition, actives largely listed as inhibitors; actives 1.2% (n = 410,000); AID 1159524; calls by dose curve; tested in HEK293T cells; note: read-out not given here; potency is the fitted concentration of half-maximal effect; % is set by controls: 0 for no effect and ±100 for the full control effect; nearly all actives have a fitted effect of over 45% in size
# MARV entry inh: Marburg virus entry inhibition. actives 1.8% (n = 300,000). Potency, µM (top dose mostly 37.8 µM), for the others: at the highest dose activity change, negative = inhibition, most hits filed as inhibitors. Marburg virus pseudotyped entry inhibition, cell reporter; calls by dose curve; tested in HEK293 cells; note: potency is the fitted concentration of half-maximal effect; % is set by controls: 0 for no effect and ±100 for the full control effect
# SARS PLP yeast: blocks SARS-CoV papain-like protease in a yeast assay. Potency, µM (doses to about 32.9 µM), for inactives: top-dose activity, positive = growth rescue, actives largely listed as activators. AID 485353. actives 0.19% (n = 330,000). S. cerevisiae expressing SARS-CoV PLpro, growth rescue; calls by dose curve; note: potency is the fitted concentration of half-maximal effect; 0% is about no effect; nearly all actives have a fitted effect of over 55% in size
# HCMV inh: human cytomegalovirus inhibition | HFF cells, HCMV-luciferase reporter, 72 h; active compounds read low | activity change, negative = inhibition, % at 57.5 µM | actives 4.5% (n = 410,000); in the data active = activity change below about -60%; inconclusive = no clear call, values can overlap the other calls; inactive = above about -39%; note: % is set by controls: 0 for no effect and ±100 for the full control effect
#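 Steps: HFFs plated, 16 h 37C; compounds added; HCMV-luciferase added to MOI 1 PFU/cell; 72 h 37C; OneGlo reagent, 5 min room temperature; luminescence read, normalized to controls.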
# HCV inh: blocks hepatitis C virus; Potency, µM (top dose mostly 41.8 µM), for the others: top-dose activity change, negative = inhibition, most hits filed as inhibitors; actives 3.4% (n = 340,000); Huh7.5.1 HCVcc-Cre infection, luciferase reporter, 44 h; active = well fitted inhibition curve with a large enough effect; inconclusive = small, poorly fitted or top-dose-only effect, or another doubt; inactive = no such curve, though single readings can be large or run the other way; note: potency is the fitted concentration of half-maximal effect; % is set by controls: 0 for no effect and ±100 for the full control effect
#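 After 44 h co-culture of compound, cells and HCVcc-Cre (~0.5 moi), substrate is added for 15 min at room temperature and luciferase measured over 15 sec. Cells were seeded at 1,000/well and pre-cultured 4 h.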
# * = called active by the depositor; ? = inconclusive; nt = no result given; ! = a repeat was not active; [ ] = another dose, or the depositor's remark.
SMILES,Lassa entry inh,FMDV inh,MARV entry inh,SARS PLP yeast,HCMV inh,HCV inh
C[C@]1(C(=O)O)[C@@H]2CC[C@@H](O2)[C@@]1(C)C(=O)O,nt,nt,4.1µM*,nt,nt,nt
Cn1c(=O)c2c(nc(NCc3ccco3)n2CCc2ccccc2)n(C)c1=O,-17%,20µM*,?,3%,?,?
O=C(COc1cccc2cccnc12)Nc1cccc(S(=O)(=O)N2CCCC2)c1,nt,?,nt,-2%,-9,10µM*
CCn1c(CN2CCCCC2)nc2cc(NC(=O)COc3ccc([N+](=O)[O-])cc3)ccc21,0%[46.1 µM],?,-19%[46.1 µM],nt,-23,nt
CCN(Cc1ccccc1)Cc1c(O)ccc2oc(C)c(C(=O)Nc3ccc(C)cc3C)c12,?,?,?,nt,-12,nt
Cc1cc(C)cc(NC(=O)CCn2c(=O)c3cccn3c3ccccc32)c1,nt,?,nt,-1%,-14,3.2µM*
O=C(NCc1ccc(Cl)cc1)c1cccnc1,3%,1%,7%,-5%,1,-11%
O=C(CN1CCCC1c1cccs1)Nc1cc(S(=O)(=O)N2CCCC2)ccc1Cl (stereo unspecified),?,-21%,-6%[46.1 µM],-4%,3,?
O=C(Nc1ccc(N2CCN(C(=O)c3ccco3)CC2)c(Cl)c1)c1cccnc1,-1%[46.1 µM],-23%,9%[46.1 µM],0%,-31,?
COc1ccccc1C(=O)COC(=O)c1cccc(-n2cnnn2)c1,nt,11%,nt,-1%,3,0%
Cc1cc(C)n(-c2nc(NCCN(C)C)c3c4c(sc3n2)CCCC4)n1,?,?,?,1%,-82*,?
COc1ccc(S(=O)(=O)N2CCN(CC(=O)Nc3cc(Cl)ccc3Cl)CC2)cc1,-3%,-10%,?,0%,-71*,-15%
C=CCN(c1ccccc1)S(=O)(=O)c1cccc(C(=O)Nc2nnc(SCC)s2)c1,-14%,-20%,-7%,-11%,-62*,-6%
Clc1ccc2nc(-c3ccncc3)cc(-c3ccccc3)c2c1,6%,?,-4%,-8%,-10,-11%
C/C(=N\NC(=O)COc1ccccc1-c1ccccc1)c1ccc(O)cc1O,nt,0%,nt,-2%,-76*,11µM*
CCc1cccc(NC(=O)C2CCN(S(=O)(=O)c3ccc4c(c3)CC(C)N4C(C)=O)CC2)c1 (stereo unspecified),nt,14µM*,nt,-1%,-85*,?
COc1ccc(CC(=O)Nc2ccncc2Cl)cc1,nt,?,nt,-1%,-92*,6.3µM*
Cn1nc(-c2ccccc2F)c2cc(C(=O)NCc3cccc(Cl)c3)sc21,?,-22%,?,nt,-32,nt
CCOc1cccc2sc(N(CCCN(C)C)C(=O)c3ccc(C(=O)c4ccccc4)cc3)nc12,?,-11%,?,-4%,-77*,?
CCN1CCN(C(=O)c2ccc(Sc3ccccc3Cl)c([N+](=O)[O-])c2)CC1,-10%,-16%,?,-8%,-11,-12%
Cn1c(=O)cc(OCCCC(=O)NC2CCCC2)c2ccccc21,8%,86%,-11%,-3%,148,7%
COc1ccc(NC(=O)c2ccc(COCC(F)(F)F)cc2)cc1OC,0%,-19%,?,3%,-24,-28%
COc1ccc2oc(C)c(C(=O)c3ccc(C)cc3)c2c1,nt,15%,nt,-7%,3,-21%
COc1ccc(-c2c[n+]3c(n2-c2ccccc2)SCC3)cc1,?,-14%,?,2%,-80*,?
CCOC(=O)/C=C/[C@H](CCCCOCc1ccccc1)NC(=O)C(F)(F)F,nt,nt,nt,nt,9,nt
SMILES,Lassa entry inh,FMDV inh,MARV entry inh,SARS PLP yeast,HCMV inh,HCV inh
C=Cc1ccc(CC2(C)C(=O)Nc3ccc(Cl)cc32)cc1 (stereo unspecified),nt,-11%,nt,nt,3,nt
O=C(c1ccco1)N1CCN(C(=O)c2ccco2)C1=S,?,32µM*,?,nt,57,?
CCOc1ccccc1NC(=O)c1cnc(NS(=O)(=O)c2ccccc2)nc1,4%[46.1 µM],-12%,3%[46.1 µM],-1%,-20,9%
c1ccc2c(c1)ccc1[nH]c3c(c12)CCCC3,0.63µM*,-3%,0.5µM*,nt,57,?
Cc1[nH]n(-c2ccc([N+](=O)[O-])cc2)c(=O)c1C=NCCc1ccc(S(N)(=O)=O)cc1,-10%,-3%,14%[46.1 µM],-2%,30,-24%
O=C(CSc1nnnn1C1CCCCC1)Nc1cccc(NC(=O)c2ccco2)c1,?,-20%,-9%,-4%,-19,?
CCOC(=O)c1c(C)n(C)c2cc(Br)c(C(=O)OC)cc12,-4%,-18%,?,-7%,11,10µM*
Nc1ccccc1SCC1CSc2nc3ccccc3c(=O)n21 (stereo unspecified),nt,-11%,nt,1%,-15,-2%
COCCC1CCCCN1Cc1nc(N2CCCC2)c2cc(OC)c(OC)cc2n1 (stereo unspecified),nt,-2%,nt,nt,nt,nt
O=C(CCn1cccn1)N1CCCC(N2CCN(c3cccc(C(F)(F)F)c3)CC2)C1 (stereo unspecified),?,-8%,-21%,1%,-62*,-23%
O=C(O)c1ccc(S(=O)(=O)N[C@H](Cc2ccc(C(F)(F)F)cc2)C(=O)O)cc1,nt,nt,nt,2.8µM*,nt,nt
CCOc1ccc(CCNC(=O)CCCc2nnc3n(CC)c(=O)c4sccc4n23)cc1,2%[46.1 µM],0%,nt,nt,?,nt
COc1cc2c(cc1OC)[C@H]1C(=O)c3ccc4c(c3O[C@H]1CO2)C[C@@H](C(C)(C)O)O4,nt,0%,nt,-8%,-21,?
O=c1c2c(nc3c(-c4cccc(Br)c4)c[nH]n13)CCCC2,2%,-7%,6%,7%,-102*,6.3µM*
CCOc1ccc(CN2CCN(C(=O)c3ccccc3)CC2)cc1,-2%,?,?,2%,-20,11µM*
COC(/C(C)=C/C=C/C(C)=C/c1coc(C)n1)C(C)C1CC(O)C2(C)OC2C=CC(C)C2CC(CC(=O)O2)CC2OC2C(=O)O1 (stereo unspecified),1%,-26%,6%,nt,-80*,10%
COC(=O)[C@]12CCCCC=C1N(Cc1ccc(Cl)cc1Cl)C(=O)[C@H](CC(=O)NCC13CC4CC(CC(C4)C1)C3)C2,nt,0%,nt,nt,20,nt
CN(C)/C=N/c1ncc(C(=O)c2ccc(Cl)cc2Cl)s1,-11%,-12%,12%[46.1 µM],-4%,-61*,?
COc1ccccc1NS(=O)(=O)c1cccc(NC(=O)Cc2cccs2)c1,16µM*,0%,-21%,8%,-12,?
Cc1cccc(-c2cc(NC(=O)COc3ccccc3F)n(-c3ccccc3)n2)c1,?,0%,nt,nt,54,nt

# Compound activity deposited in PubChem by National Center for Advancing Translational Sciences (NCATS).
